# Test results published in PubChem BioAssay (NCI).
# Compounds without any hit were thinned out: in the full panel of roughly 79,000, 15% have a hit. A number with no mark means an inactive call. Calls of active or inactive are those of the source. Rule as the data show it: active = growth inhibition above about 70%; inactive = the rest.
# Assay: NCI Yeast Anticancer Drug Screen. Data for the wt1 strain (AID 149);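 also: 0% = growth of vehicle-treated wt1 cultures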
# Settings: S. cerevisiae wt1 strain (SPY 50644) growth inhibition, active compounds read high
# Protocol: Growth inhibition of yeast strains with defined genetic alterations is measured as a screen for potential anti-cancer activity. Selected strains with alterations in DNA damage repair or cell cycle control were exposed to compounds and growth inhibition was measured relative to vehicle treated controls. The strain used in this assay is wt1
SMILES,growth inhibition (at 1.2 µM),growth inhibition (at 3.7 µM),growth inhibition (at 11.0 µM),growth inhibition (at 33.0 µM),growth inhibition (at 100.0 µM)
O=C(O)CNc1ccc(Cl)c(Cl)c1,-3%,-6%,-6%,25%,98% (active)
CN(C)c1nc2sc3c(c2c(=O)o1)CCCC3,-5%,-4%,-4%,8%,32%
COc1ccc(/C=C/C(=O)C(C)(C)Br)cc1,4%,12%,15%,19%,33%
O=C(CCCN1CCC(O)(c2ccc(Cl)cc2)CC1)c1ccc(F)cc1,0%,7%,13%,23%,14%
CC(=O)Cc1ccc[cH-]1.[Fe+2].c1cc[cH-]c1,1%,2%,14%,10%,7%
O=[n+]1c2ccc(Cl)cc2n([O-])c2ccc(Cl)cc21,-2%,2%,2%,7%,12%
CC/C(=C(\c1ccccc1)c1ccc(OCCN(C)C)cc1)c1ccccc1,8%,-8%,22%,98% (active),50%
Fc1ccc(NC(=S)SCc2ccc(Cl)c(Cl)c2)cc1F,-4%,12%,33%,99% (active),98% (active)
